High-throughput results deposited in PubChem by several laboratories.
MEX-5 binding: MEX-5 zinc finger RNA-binding disruptors – biochemical, C. elegans, fluorescence polarization, MLPCN library, primary screen; Zinc finger protein mex-5 (Caenorhabditis elegans), Q9XUB2; MEX-5/FITC-TCR2 RNA binding; active compounds read low; activity score (negative = inhibition of binding), % at 10 µM; 300,000 compounds, 0.38% hits; AID 1832, 2009;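 active means inhibition past about -25% in most replicates, and total fluorescence under double the plate's negative control median, limit read from the data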;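 further: 0% = DMSO and -100% = 5 µM competing unlabeled TCR2 RNA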
E coli Lon inh: inhibitors of E. coli Lon protease, primary screen, biochemical, fluorescence polarization | P0A9M0 | purified E. coli Lon protease | inhibition, % at 7.94 µM | 360,000 compounds, 0.42% hits | AID 602123, 2011; in the data active means inhibition above about 13%, passing the limit was not always enough;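 further: 0% = enzyme with probe and DMSO and 100% = no enzyme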
Bcl-xL primary: inhibitors of human Bcl-xL, primary screen, biochemical, fluorescence polarization, HTS. GST-Bcl-xL / FITC-Bim BH3 peptide fluorescence polarization. inhibition, % at 10.9 µM. 320,000 compounds, 0.7% hits. AID 2129, 2009;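 active means inhibition above the mean of all tested compounds plus 3 SD, cutoff set per campaign, cut at about 30% in these data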;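 further: 0% = DMSO wells and 100% = unlabeled Bim-BH3 peptide competitor; inhibitors lower millipolarization by displacing the labeled peptide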
Target sequence (Q07817 whole entry, looked up): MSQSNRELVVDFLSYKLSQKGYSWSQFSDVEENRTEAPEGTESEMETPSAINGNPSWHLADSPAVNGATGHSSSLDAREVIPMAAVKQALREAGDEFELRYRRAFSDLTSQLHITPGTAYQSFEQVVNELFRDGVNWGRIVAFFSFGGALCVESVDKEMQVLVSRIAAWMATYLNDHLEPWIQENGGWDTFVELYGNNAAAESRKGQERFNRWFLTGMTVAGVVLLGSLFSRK
GLD-1 RNA inh: GLD-1/TGE RNA complex disruptors, primary screen, biochemical, fluorescence polarization. 320,000 compounds, 0.44% hits. Female germline-specific tumor suppressor gld-1 (Caenorhabditis elegans), Q17339. purified GLD-1 + fluorescein TGE RNA. AID 2280, 2010. inhibition, % at 5.96 µM;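 active means percent inhibition above a per-plate cutoff, the plate mean of test compounds plus 3 SD, cut at about 30% in these data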;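 further: 0% = DMSO wells with GLD-1 and probe and 100% = wells lacking GLD-1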
EBV gp42 inh: Epstein-Barr virus gp42 inhibitors, primary screen, biochemical, uHTS, fluorescence polarization; Glycoprotein 42 (Epstein-Barr virus (strain AG876)), Q1HVG2; Fluorescence polarization binding assay, mP read-out; inhibition, % (tested at 21.74 µM); 220,000 compounds, 0.42% hits; AID 1085, 2008; in the data active means inhibition above about 50%
Target sequence (Q1HVG2 whole entry, looked up): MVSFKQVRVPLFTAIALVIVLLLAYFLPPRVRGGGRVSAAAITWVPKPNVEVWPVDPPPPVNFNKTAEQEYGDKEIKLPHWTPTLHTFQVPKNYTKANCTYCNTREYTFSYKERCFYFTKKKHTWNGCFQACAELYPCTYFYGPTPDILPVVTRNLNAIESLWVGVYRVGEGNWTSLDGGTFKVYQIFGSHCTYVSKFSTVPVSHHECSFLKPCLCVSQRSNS
* marks the source's active call; other numbers are inactive results; i = inactive; ? = inconclusive; . = no result shown; + = active, no number. A selection: hits, their analogues and other compounds. The true share with any hit is near 1.3%.

SMILES | MEX-5 binding | E coli Lon inh | Bcl-xL primary | GLD-1 RNA inh | EBV gp42 inh
N=c1oc2ccc3ccccc3c2cc1-c1nc(-c2ccccc2)cs1 | -7.9 | -4.2 | 0.9 | -1.5 | 66.5*
O=[N+]([O-])c1cccc(/C=C/c2nc(C=Nc3ccccc3)c(O)o2)c1 | -42.6* | -9.2 | -30.7 | -13.5 | -3.1
CCOC(=O)N1CC=C2C(C#N)=C(N)C(C#N)(C#N)[C@H](c3ccsc3)[C@H]2C1 | ? | 2.4 | 40.9* | 26.9 | -14.4
CC1CCN(CCCNC(=O)C2CCCN(c3ncnc4c3nc3n4CCCCC3)C2)CC1 (configuration not stated) | -0.9 | -10.3 | 0.7 | 3.7 | .
C[C@@H](NC(=O)[C@@H]1CCCN1C(=O)[C@@H]1CCCN1C(=O)OC(C)(C)C)c1ccccc1 | . | -0.8 | . | . | .
CC(=O)N1CCN(c2nc(CC(C)C)c3c(c2C#N)CCC3)CC1 | -0.8 | 6.1 | 166.4* | 156.9* | 4.4
CC(=O)c1c(C)[nH]c(C(=O)CN2CCN(S(=O)(=O)c3ccccc3F)CC2)c1C | . | -12.7 | . | 3.0 | .
Nc1nnc(-c2cc3c(ccc4ccccc43)oc2=O)s1 | . | . | . | . | 65.6*
O=C(NC(=S)Nc1cccc(S(=O)(=O)NC2=NCCC2)c1)c1cc(-c2ccco2)nc2ccccc12 | 1.4 | 3.9 | 44.2* | 20.9 | 8.6
Cc1ccc(NC(=O)NNC(=O)CN2C(=O)COc3ccccc32)cc1 | -1.3 | 11.5 | -1.4 | -2.2 | .
Cc1ccc(C(C)n2cc(C(=O)NCc3ccccn3)nn2)cc1 (configuration not stated) | -5.7 | -2.8 | 1.0 | 7.2 | -5.0
CCN(CC)c1ccc(N=Nc2ncn[nH]2)cc1 | -51.9* | -12.4 | -14.6 | -33.3 | -41.9
COc1ccc(C)cc1-n1c(C)cc(C=O)c1C | 0.1 | 2.4 | 0.1 | -4.3 | -11.6
CC(C)Oc1ccc(-c2nn(-c3ccccc3)cc2/C=c2\sc3ncnn3c2=O)cc1 | . | . | 5.7 | -1.5 | 74.5*
Cc1cccc(-n2c3nc(=O)[nH]c(=O)c-3cc3cc([N+](=O)[O-])ccc32)c1 | 0.6 | 2.9 | 7.8 | 3.3 | -8.0
CCOC(=O)C1CCCN(C(=O)c2ccc(-c3ccccc3)cc2)CC1 (configuration not stated) | . | 7.7 | . | . | .
COc1cccc(-c2cc(C(=O)NCC3CCCO3)on2)c1 (configuration not stated) | -4.6 | -2.9 | 3.7 | 1.4 | .
COc1ccc(S(=O)(=O)N(C)CC(=O)Nc2ccc(C(F)(F)F)cc2)cc1Cl | -0.1 | 1.1 | 3.9 | 4.2 | -1.0
NC(=O)[C@@H]1CCCN1Cc1c(C(=O)N2CCc3ccccc3C2)nc2ccc(Cl)cn12 | -31.5* | 1.2 | 41.2* | 35.6* | .
CC1=C(C#N)C(=O)N(C2CCS(=O)(=O)C2)C(=O)/C1=C\c1ccco1 (configuration not stated) | -98.5* | . | 49.3* | 13.6 | 124.5*
COc1ccc(NC(=O)Cn2ncc(Cl)c(Cl)c2=O)cc1S(=O)(=O)N1CCOCC1 | 0.5 | -6.5 | 8.3 | 1.7 | 60.7*
N=C1C(c2nc3ccccc3[nH]2)=C(O)CN1c1ccccc1 | -4.6 | 0.2 | 0.8 | 1.7 | -15.7
Oc1ccc(-c2nc(-c3ccc(O)c(O)c3)cs2)cc1 | -68.0* | 9.2 | 17.6 | -2.1 | 0.0
C=C(C)C1CC=C(C)/C(=N/NC(=O)CCC(=O)Nc2ccccc2Cl)C1 (configuration not stated) | -1.4 | 7.8 | 7.3 | 1.3 | .
Cc1ccc(N2C(=O)C3C(C2=O)C(C(=O)c2ccc(Cl)cc2)N2CCCC32)cc1 (configuration not stated) | -1.8 | 4.9 | 73.3* | 46.2* | 51.9*
SMILES | MEX-5 binding | E coli Lon inh | Bcl-xL primary | GLD-1 RNA inh | EBV gp42 inh
Cc1cc(C(C)C)n2c(nc3ccccc32)c1C#N | 1.0 | . | 4.3 | -3.0 | -2.4
O=C(N/C(=C/c1cn(-c2ccccc2)nc1-c1ccccc1)C(=O)N1CCOCC1)c1ccc(Cl)cc1Cl | -3.3 | 13.7 | 2.6 | 0.1 | 6.3
O=C(O[C@@H]1OC2COC(=O)c3cc(O)c(O)c(O)c3-c3c(cc(O)c(O)c3O)C(=O)O[C@@H]([C@H]1O)[C@@H]2O)c1cc(O)c(O)c(O)c1 | -67.3* | 32.8* | 61.8* | 15.5 | -14.3
NS(=O)(=O)c1ccc(Nc2nc(-c3ccc(O)cc3O)cs2)cc1 | -44.6* | 2.8 | 10.9 | -1.1 | 0.1
CC1=C(C(=O)N(C(C)C)C(C)C)CC(CC(=O)NCc2cccc3ccccc23)C(=O)N1Cc1ccc(F)cc1 (configuration not stated) | . | 0.1 | . | . | .
CSCCC(NC(=O)c1ccco1)C(=O)N1CC=C(c2ccccc2)CC1 (configuration not stated) | 0.3 | 5.5 | 2.7 | 4.5 | .
CC/C(=N/Nc1cccc(C)c1)c1cnnc(SC)n1 | -33.3* | -33.6 | 46.2* | 7.2 | -11.1
O=C(NC1CCCCCC1)c1ccc(CS(=O)(=O)Cc2ccc(F)cc2)o1 | -0.1 | -1.0 | 5.2 | 4.8 | .
COc1cc([N+](=O)[O-])cc(/C=N/NC(=O)CC#N)c1O | -31.8* | . | . | . | -8.3
O=C(NCc1cccnc1)c1ccc2sc([C@H]3C[C@H](O)[C@@H](CO)O3)nc2c1 | . | 3.6 | . | . | .
Cc1ccc2[nH]c3c(c2c1)CN(C(=O)CN1CCCCC1)CC3 | -6.4 | . | 8.9 | 14.4 | -3.1
CC(C)CCN1CCN(Cc2ccsc2)CC1CCO (configuration not stated) | -1.4 | -7.6 | 2.3 | -1.5 | -9.0
COc1ccc(-n2nc3c(=O)[nH][nH]c3cc2=O)cc1 | -78.9* | -0.3 | 19.6 | -5.8 | -16.8
N=C1C(c2nc3ccccc3[nH]2)=C(O)CN1c1ccc(CC(=O)O)cc1 | -84.9* | -16.7 | 16.0 | -2.5 | -10.0
COC(=O)c1ccc(C(=O)NC(=S)Nc2ccc3nc(SC)sc3c2)cc1 | 1.0 | -3.6 | 5.5 | 1.8 | -24.2
O=C(O)c1cc(-c2ccco2)nn1-c1cccc(Cl)c1 | -7.7 | -25.9 | 31.1* | -10.5 | 17.3
Cc1nnc(SC(C)C(=O)NC2CCCCC2C)s1 (configuration not stated) | -0.1 | -10.2 | 5.8 | 1.9 | .
COc1ccccc1N1C(C)=CC(=C(C#N)c2nc3ccccc3s2)C=C1C | -37.9* | -4.7 | -0.4 | -6.2 | 164.5*
CCS(=O)(=O)NCc1ccc2[nH]c3c(c2c1)CCCC3 | -0.1 | . | 58.8* | 39.8* | 12.3
FC(F)Oc1ccc(NC(=S)N2CCc3ccccc32)cc1 | 0.6 | 3.4 | 2.3 | 0.7 | -12.4
O=c1c(/C=C(\O)c2ccccc2)nc2ccccc2n1-c1ccccc1 | -52.8* | i | -48.7 | -67.5 | 175.6*
COc1ccc(C(=O)Nc2cccc(-c3cc4ccccc4oc3=O)c2)cc1[N+](=O)[O-] | . | 4.2 | 2.3 | 5.5 | 58.4*
CCCCNC(=O)CS(=O)Cc1nc(-c2cccc(C)c2)oc1C (configuration not stated) | -0.4 | -2.9 | -0.8 | 2.2 | -3.2
